Measurements taken from PubChem BioAssay.
Inconclusive results are not listed. Active and inactive are the calls of the source.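 Rule for the calls, unless noted: active = response below a set limit, under 55% cells CD8-positive and vesicle-bound, and CD8 cells' 90th-percentile brightness under 279; inactive = the rest.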

Experiments:
[1] = yeast TOR pathway RPL19A-GFP modulators, primary screen, cell-based, S. cerevisiae, multiplex flow cytometry (AID 1862; in the data active = percent of DMSO control GFP below about 86%;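 note: lower values mimic rapamycin by blocking the RPL19A rise seen in DMSO cells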); conditions: S. cerevisiae RPL19A-GFP strain, flow cytometry fluorescence, 3 h; at 10 µM; stronger effect = lower value
[2] = modulators of MEP2-GFP levels in yeast, primary screen, S. cerevisiae, multiplex flow cytometry (AID 1867;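 active = GFP response, as percent of the DMSO control, above the screen-wide mean plus 3 SD, about 139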;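 note: median GFP channel fluorescence of barcode-gated MEP2-GFP cells measured by flow cytometry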); conditions: S. cerevisiae MEP2-GFP strain, 3 h, at 10 µM, stronger effect = higher value, 100% means same as DMSO wells
[3] = modulators of CIT2-GFP expression in yeast, primary screen, S. cerevisiae, GFP fusion, multiplex flow cytometry (AID 1870;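 active = percent response above a set limit, the screen-wide mean plus 3 SD, cut at about 130% in these data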;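 note: barcoded CIT2-GFP strain pooled with four other GFP strains with rapamycin as positive control; median GFP fluorescence per well over plate mean of DMSO wells so 100% = DMSO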); conditions: 3 h, at 10 µM, stronger effect = higher value
[4] = modulators of LAP4-GFP expression in yeast, primary screen, S. cerevisiae, multiplex flow cytometry (AID 1873;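 active = GFP signal, as percent of the solvent control, above the screen mean plus 3 SD, about 149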); conditions: 3 h, at 10 µM, stronger effect = higher value
[5] = modulators of AGP1-GFP expression in yeast TOR pathway, primary screen, cell-based, multiplex flow cytometry, S. cerevisiae (AID 1887;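 active = GFP signal above the screen-wide mean plus 3 SD, that is over about 124.5% of the solvent control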;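 note: AGP1-GFP fusion strain of S. cerevisiae within a five-strain barcoded multiplex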); conditions: 3 h, at 10 µM, stronger effect = higher value
[6] = inhibitors of CD8+ T cell-vesicle binding, pilot screen, LFA-1/ICAM-1 modulator project, MLPCN validation set, flow cytometry (AID 2523); conditions: 2C mouse CD8+ T cells, at 7 µM, stronger effect = lower value; double positive events: measured here: CD8+/vesicle+ event percentage;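 for vesicle binding response: mean PE anti-B7-1 fluorescence of CD8+ cells relative to row control; 100% = QL9-loaded vesicles with DMSO vehicle in the same plate row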
[7] = molecular target: Integrin beta-1 (Homo sapiens) + Integrin alpha-4 (Homo sapiens) (UniProt P13612+P05556); test: inhibition of HUTS-21 binding to VLA-4, pilot screen, VLA-4 allosteric modulator project, U937 cells, HUTS-21 mAb, flow cytometry, validation set (AID 2674;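 active = inhibition above 50%, about 3 SD of the validation set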;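 note: antibody binding induced by the VLA-4 ligand LDV present at three times its Kd; 0% = LDV ligand with antibody and no compound and 100% = antibody without LDV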); conditions: HUTS-21 LIBS mAb binding, at 6.7 µM, stronger effect = higher value, binding induced by LDV ligand
Integrin beta-1 (Homo sapiens) + Integrin alpha-4 (Homo sapiens), sequence (P05556 whole entry, looked up): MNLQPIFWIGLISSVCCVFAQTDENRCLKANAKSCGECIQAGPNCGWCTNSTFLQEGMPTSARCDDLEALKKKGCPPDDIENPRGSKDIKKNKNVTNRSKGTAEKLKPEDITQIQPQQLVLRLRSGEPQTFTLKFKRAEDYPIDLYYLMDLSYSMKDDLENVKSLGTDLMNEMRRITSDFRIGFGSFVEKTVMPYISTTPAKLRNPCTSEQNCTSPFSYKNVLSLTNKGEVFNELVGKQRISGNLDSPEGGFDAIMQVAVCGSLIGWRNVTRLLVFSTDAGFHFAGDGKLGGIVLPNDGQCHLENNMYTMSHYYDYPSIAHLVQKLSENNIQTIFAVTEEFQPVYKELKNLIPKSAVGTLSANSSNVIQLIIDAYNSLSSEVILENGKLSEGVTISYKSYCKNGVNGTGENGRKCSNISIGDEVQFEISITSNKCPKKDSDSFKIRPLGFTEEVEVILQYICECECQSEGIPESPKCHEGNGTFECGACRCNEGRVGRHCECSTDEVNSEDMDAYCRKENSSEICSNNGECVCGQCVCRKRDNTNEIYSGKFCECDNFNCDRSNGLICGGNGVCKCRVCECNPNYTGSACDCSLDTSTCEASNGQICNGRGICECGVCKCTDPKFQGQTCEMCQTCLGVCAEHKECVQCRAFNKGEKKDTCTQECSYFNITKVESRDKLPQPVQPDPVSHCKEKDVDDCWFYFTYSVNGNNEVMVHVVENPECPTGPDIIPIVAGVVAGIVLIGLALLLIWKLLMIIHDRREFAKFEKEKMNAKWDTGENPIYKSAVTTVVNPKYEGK
Integrin beta-1 (Homo sapiens) + Integrin alpha-4 (Homo sapiens), sequence (P13612 whole entry, looked up): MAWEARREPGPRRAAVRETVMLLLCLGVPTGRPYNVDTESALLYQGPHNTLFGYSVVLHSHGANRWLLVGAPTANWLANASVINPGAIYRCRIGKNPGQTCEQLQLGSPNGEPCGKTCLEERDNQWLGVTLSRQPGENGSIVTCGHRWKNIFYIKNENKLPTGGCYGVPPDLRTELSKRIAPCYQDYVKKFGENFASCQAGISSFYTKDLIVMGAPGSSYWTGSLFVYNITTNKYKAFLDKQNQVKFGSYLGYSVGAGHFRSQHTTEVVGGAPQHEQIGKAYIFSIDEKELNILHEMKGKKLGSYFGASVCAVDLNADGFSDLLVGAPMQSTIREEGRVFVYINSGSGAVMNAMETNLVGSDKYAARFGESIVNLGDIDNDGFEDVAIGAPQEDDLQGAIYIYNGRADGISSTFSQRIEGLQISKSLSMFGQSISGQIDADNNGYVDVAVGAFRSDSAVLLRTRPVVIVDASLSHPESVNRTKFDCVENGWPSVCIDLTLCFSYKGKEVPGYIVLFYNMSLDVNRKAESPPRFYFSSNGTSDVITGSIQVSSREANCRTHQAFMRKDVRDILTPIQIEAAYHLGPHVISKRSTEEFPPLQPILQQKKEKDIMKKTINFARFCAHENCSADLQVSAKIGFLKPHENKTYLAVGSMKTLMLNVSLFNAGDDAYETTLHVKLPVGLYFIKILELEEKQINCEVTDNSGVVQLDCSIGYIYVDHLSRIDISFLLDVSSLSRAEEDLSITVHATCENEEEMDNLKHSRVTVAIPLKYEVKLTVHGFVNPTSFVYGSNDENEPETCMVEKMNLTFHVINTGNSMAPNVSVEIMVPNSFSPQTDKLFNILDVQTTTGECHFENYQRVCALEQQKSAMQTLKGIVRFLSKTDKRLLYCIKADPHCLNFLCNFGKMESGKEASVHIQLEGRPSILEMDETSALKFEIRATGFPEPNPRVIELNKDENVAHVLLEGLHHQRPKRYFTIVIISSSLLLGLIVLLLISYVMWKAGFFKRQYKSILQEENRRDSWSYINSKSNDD

[8] = superoxide lowering in aged yeast cells, pilot screen, validation compound set (AID 2706;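 active = superoxide response below 65% of plate, a cut near 3 SD across the whole screen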;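 note: yeast exposed to compound for one week at 30 degrees C before staining; 100% = mean of all compound wells on the same plate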); conditions: S. cerevisiae aging, superoxide DHE fluorescence; at 10 µM; stronger effect = lower value
[9] = molecular target: Beta-adrenergic receptor kinase 1 (Homo sapiens) (UniProt P25098); test: GRK2 binders displacing RNA aptamer, biochemical, validation, human GRK2, bead flow cytometry (AID 488806;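 active = aptamer binding inhibition above 30%, about 3 SD of noise from non-fluorescent compounds; inactive = inhibition at or below 30%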); conditions: bead-bound GRK2, FAM-aptamer displacement, at 10 µM, stronger effect = higher value
Beta-adrenergic receptor kinase 1 (Homo sapiens), sequence (P25098 whole entry, looked up): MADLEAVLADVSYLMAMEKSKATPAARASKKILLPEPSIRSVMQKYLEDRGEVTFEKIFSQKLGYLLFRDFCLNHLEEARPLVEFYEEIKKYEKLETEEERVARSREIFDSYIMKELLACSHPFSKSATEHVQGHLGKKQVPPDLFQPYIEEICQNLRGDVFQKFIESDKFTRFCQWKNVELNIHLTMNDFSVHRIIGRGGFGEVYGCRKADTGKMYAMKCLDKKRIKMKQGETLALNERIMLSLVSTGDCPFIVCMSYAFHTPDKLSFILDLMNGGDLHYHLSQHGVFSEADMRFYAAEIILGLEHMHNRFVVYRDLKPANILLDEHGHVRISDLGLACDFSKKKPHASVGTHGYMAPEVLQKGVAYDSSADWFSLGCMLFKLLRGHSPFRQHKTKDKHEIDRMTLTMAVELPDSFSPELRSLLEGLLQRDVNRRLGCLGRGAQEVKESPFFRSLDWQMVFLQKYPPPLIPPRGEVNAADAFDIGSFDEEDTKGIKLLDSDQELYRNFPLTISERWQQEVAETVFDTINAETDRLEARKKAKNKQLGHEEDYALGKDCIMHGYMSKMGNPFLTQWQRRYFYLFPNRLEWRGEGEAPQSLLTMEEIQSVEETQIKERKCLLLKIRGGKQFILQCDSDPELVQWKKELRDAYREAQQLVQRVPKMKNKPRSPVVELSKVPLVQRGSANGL

[10] = molecular target: Beta-2 adrenergic receptor (Homo sapiens) (UniProt P07550); test: beta2AR agonists driving receptor internalization, pilot screen, cell-based, FAP fluorogen, flow cytometry, validation set (AID 504459;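 active = percent response above 42, roughly 3 SD of non-fluorescent test compounds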;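 note: agonist-driven loss of surface beta2AR via internalization measured by FAP dye flow cytometry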); conditions: Am2.2-beta2AR cells, FAP surface receptor flow cytometry; at 10 µM; stronger effect = higher value
Beta-2 adrenergic receptor (Homo sapiens), sequence (P07550 whole entry, looked up): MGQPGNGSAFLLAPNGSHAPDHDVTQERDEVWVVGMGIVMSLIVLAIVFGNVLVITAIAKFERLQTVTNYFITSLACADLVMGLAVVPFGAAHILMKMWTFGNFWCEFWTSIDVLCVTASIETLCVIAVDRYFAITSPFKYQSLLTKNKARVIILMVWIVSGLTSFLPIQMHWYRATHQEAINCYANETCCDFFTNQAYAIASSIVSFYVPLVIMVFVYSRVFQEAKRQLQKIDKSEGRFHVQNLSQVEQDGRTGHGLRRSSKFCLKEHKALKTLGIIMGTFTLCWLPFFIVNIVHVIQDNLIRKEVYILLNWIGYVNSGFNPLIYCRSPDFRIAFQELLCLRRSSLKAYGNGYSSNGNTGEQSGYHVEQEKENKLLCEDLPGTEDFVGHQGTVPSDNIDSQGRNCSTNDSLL

[11] = molecular target: AP-2 complex subunit beta (Homo sapiens) (UniProt P63010); test: inhibitors of arrestin peptide binding to AP2, pilot screen, biochemical, validation set, GST-AP2 beads, flow cytometry (AID 504541;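 active = inhibition above 54%, about 3 SD of non-fluorescent compounds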;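 note: AP2 carries R879A mutation and is captured from E. coli lysate; bead-bound FITC arrestin peptide fluorescence measuring arrestin peptide binding to AP2; 0% = DMSO wells and 100% = excess unlabeled arrestin peptide control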); conditions: FITC arrestin peptide, at 10 µM, stronger effect = higher value, AP2 beta2 appendage fragment, R879A mutant
AP-2 complex subunit beta (Homo sapiens), sequence (P63010 whole entry, looked up, the tested form may be a part, one chain of several): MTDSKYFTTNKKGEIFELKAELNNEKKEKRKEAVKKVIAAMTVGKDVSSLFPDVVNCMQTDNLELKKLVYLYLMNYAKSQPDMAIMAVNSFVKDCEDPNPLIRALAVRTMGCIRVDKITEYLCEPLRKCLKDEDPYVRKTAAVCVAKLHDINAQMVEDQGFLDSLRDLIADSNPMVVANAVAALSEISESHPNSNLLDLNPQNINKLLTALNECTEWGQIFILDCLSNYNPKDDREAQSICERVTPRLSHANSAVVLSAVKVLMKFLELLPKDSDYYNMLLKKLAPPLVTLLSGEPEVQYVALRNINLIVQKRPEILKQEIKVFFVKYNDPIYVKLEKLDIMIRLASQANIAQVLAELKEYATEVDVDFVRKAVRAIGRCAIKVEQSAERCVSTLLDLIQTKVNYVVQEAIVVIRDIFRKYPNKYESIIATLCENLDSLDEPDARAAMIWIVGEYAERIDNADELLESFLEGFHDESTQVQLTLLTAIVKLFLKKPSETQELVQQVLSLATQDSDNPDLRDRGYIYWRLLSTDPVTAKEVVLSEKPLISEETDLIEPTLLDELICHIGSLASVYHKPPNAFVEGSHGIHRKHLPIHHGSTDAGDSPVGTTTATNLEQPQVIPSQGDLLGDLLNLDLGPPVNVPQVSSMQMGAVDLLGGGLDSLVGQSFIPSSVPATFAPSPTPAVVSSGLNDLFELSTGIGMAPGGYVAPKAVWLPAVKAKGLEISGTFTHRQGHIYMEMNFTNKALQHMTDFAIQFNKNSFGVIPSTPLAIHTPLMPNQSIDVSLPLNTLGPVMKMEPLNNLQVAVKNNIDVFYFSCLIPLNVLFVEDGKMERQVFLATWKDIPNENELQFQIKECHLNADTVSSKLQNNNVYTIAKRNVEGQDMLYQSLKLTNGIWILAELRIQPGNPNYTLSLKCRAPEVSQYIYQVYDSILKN

[12] = yeast V-ATPase proton transport modulators, S. cerevisiae, pHLuorin, HTS validation (AID 504600; in the data active = response above about 15%;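 note: plate controls were DMSO for no effect and reference compound for full effect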); conditions: S. cerevisiae pHLuorin cytosolic pH, at 10 µM, stronger effect = higher value
[13] = system: anti-desmoglein-3 scFv antibody binding to human DSG3; test: inhibitors of anti-DSG3 scFv binding to DSG3, pilot screen, biochemical, validation compound set, bead-based, flow cytometry (AID 588368;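 active = binding below the plate cutoff, the plate median minus 3 SD, with a reading above zero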;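 note: signal is the median channel fluorescence of bead-bound GFP antibody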); conditions: Protein G beads, DSG3-Fc, scFv-GFP binding, at 10 µM, stronger effect = lower value
[14] = inhibitors of fungal efflux pumps CDR1, CDR2, MDR1, pilot screen, validation compound set, multiplex, phenotypic (AID 588506;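 active = efflux inhibition above 0.42, the validation set average plus 4 SD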;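 note: Nile Red retained in cells so higher fluorescence means more efflux inhibition; 0 = negative control wells and 1 = enniatin B 25 µM full block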); conditions: S. cerevisiae pump-expressing triplex, Nile Red efflux flow cytometry; at 10 µM; stronger effect = higher value; the pumps come from Candida albicans
[15] = molecular target: ATP-binding cassette sub-family B member 6 (Homo sapiens) (UniProt Q9NP58); test: ABCB6 transporter inhibitors, pilot screen, K562-ABCB6 cells, flow cytometry, validation set (AID 588550;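 active = inhibition above the screen-wide mean plus 3 SD, about 51%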;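 note: 0% = DMSO wells and 100% = benzethonium chloride 70 µM positive control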); conditions: K562-ABCB6 porphyrin accumulation, 1 h, at 10 µM, stronger effect = higher value
ATP-binding cassette sub-family B member 6 (Homo sapiens), sequence (Q9NP58 whole entry, looked up): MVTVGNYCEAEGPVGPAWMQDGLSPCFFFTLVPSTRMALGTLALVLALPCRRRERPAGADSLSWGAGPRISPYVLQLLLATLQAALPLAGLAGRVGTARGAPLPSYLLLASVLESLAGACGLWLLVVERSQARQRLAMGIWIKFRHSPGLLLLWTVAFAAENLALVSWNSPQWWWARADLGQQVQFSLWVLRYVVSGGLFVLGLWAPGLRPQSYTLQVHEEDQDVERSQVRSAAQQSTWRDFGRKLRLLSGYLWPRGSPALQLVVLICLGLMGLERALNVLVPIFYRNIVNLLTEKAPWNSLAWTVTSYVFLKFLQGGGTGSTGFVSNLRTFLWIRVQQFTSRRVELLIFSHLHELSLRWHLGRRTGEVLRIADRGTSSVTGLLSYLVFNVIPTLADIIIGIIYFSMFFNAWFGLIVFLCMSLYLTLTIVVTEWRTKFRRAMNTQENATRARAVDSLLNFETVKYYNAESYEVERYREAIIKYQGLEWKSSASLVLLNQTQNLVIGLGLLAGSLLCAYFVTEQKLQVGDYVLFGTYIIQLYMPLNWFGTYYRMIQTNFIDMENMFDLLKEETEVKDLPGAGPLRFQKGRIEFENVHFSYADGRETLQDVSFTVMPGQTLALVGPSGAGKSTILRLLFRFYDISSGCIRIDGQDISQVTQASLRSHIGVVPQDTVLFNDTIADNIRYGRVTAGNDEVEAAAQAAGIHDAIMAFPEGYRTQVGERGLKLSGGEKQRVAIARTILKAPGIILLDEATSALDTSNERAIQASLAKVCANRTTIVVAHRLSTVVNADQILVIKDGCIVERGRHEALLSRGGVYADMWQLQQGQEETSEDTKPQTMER

[16] = promoters of myeloid differentiation in arrested cells, primary screen, cell-based, GFP/MAC1 double positive, flow cytometry, validation set (AID 588685;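 active = differentiation response of at least 50%, scaled between solvent and reference control, from cells with both markers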;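 note: compound exposure lasts four days before antibody staining and flow analysis; 0% = DMSO wells and 100% = 5 µM fulvestrant positive control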); conditions: ER-HoxA9 marrow cells, stronger effect = higher value, normalized: vehicle 0, fulvestrant 100

CC(C)(C)OC(=O)NCCC(=O)Oc1ccc2ccc(=O)oc2c1
percent of DMSO control GFP [1]: 100% (inactive) | GFP response vs DMSO [2]: 91.9% (inactive) | percent response of DMSO control [3]: 98.6% (inactive) | GFP response vs DMSO [4]: 76% (inactive) | GFP response, % of DMSO [5]: 84% (inactive) | double positive events [6]: 56.1% | vesicle binding response [6]: 238% (inactive) | inhibition [7]: -1.79% (inactive) | superoxide response (% of plate) [8]: 101% (inactive) | aptamer binding inhibition [9]: 4% (inactive) | response [10]: 7.52% (inactive) | inhibition [11]: 17.2% (inactive) | response [12]: 7.71% (inactive) | binding (% of control) [13]: 101% (inactive) | efflux inhibition (fraction of control) [14]: 0.05 (inactive) | inhibition [15]: 3% (inactive) | differentiation response [16]: -12% (inactive)

COc1ccc(CCn2c(C)nc3c(c(=O)c4ccccc4n3C)c2=O)cc1
percent of DMSO control GFP [1]: 98.6% (inactive) | GFP response vs DMSO [2]: 102% (inactive) | percent response of DMSO control [3]: 103% (inactive) | GFP response vs DMSO [4]: 104% (inactive) | GFP response, % of DMSO [5]: 116% (inactive) | double positive events [6]: 61.1% | vesicle binding response [6]: 155% (inactive) | inhibition [7]: -8.78% (inactive) | superoxide response (% of plate) [8]: 96.8% (inactive) | aptamer binding inhibition [9]: 5% (inactive) | response [10]: -29.5% (inactive) | inhibition [11]: 7.96% (inactive) | response [12]: 7.85% (inactive) | binding (% of control) [13]: 101% (inactive) | efflux inhibition (fraction of control) [14]: 0.21 (inactive) | inhibition [15]: 5% (inactive) | differentiation response [16]: 16.7% (inactive)

NC(N)=N/N=C/c1cccc(Cl)c1Cl
percent of DMSO control GFP [1]: 104% (inactive) | GFP response vs DMSO [2]: 96.3% (inactive) | percent response of DMSO control [3]: 98.6% (inactive) | GFP response vs DMSO [4]: 103% (inactive) | GFP response, % of DMSO [5]: 98.8% (inactive) | double positive events [6]: 66.1% | vesicle binding response [6]: 157% (inactive) | inhibition [7]: 9.13% (inactive) | superoxide response (% of plate) [8]: 97.9% (inactive) | aptamer binding inhibition [9]: -3% (inactive) | response [10]: 22.4% (inactive) | inhibition [11]: 14.4% (inactive) | response [12]: -0.64% (inactive) | binding (% of control) [13]: 102% (inactive) | efflux inhibition (fraction of control) [14]: -0.24 (inactive) | inhibition [15]: 4% (inactive) | differentiation response [16]: -18.4% (inactive)

CC1(C)S[C@@H]2[C@H](NC(=O)Cc3ccccc3)C(=O)N2[C@H]1C(=O)O
percent of DMSO control GFP [1]: 105% (inactive) | GFP response vs DMSO [2]: 102% (inactive) | percent response of DMSO control [3]: 98.3% (inactive) | GFP response vs DMSO [4]: 101% (inactive) | GFP response, % of DMSO [5]: 119% (inactive) | double positive events [6]: 66.2% | vesicle binding response [6]: 185% (inactive) | inhibition [7]: 15.1% (inactive) | superoxide response (% of plate) [8]: 92.1% (inactive) | aptamer binding inhibition [9]: 3% (inactive) | response [10]: -19.9% (inactive) | inhibition [11]: 1.23% (inactive) | response [12]: -1.26% (inactive) | binding (% of control) [13]: 99.7% (inactive) | efflux inhibition (fraction of control) [14]: 0.08 (inactive) | inhibition [15]: 10% (inactive) | differentiation response [16]: 2.89% (inactive)

CC12CN3CC(C)(CN(C1)C3c1ccc([N+](=O)[O-])o1)C2 (stereo not given)
percent of DMSO control GFP [1]: 102% (inactive) | GFP response vs DMSO [2]: 101% (inactive) | percent response of DMSO control [3]: 95.4% (inactive) | GFP response vs DMSO [4]: 96% (inactive) | GFP response, % of DMSO [5]: 91.5% (inactive) | double positive events [6]: 64.6% | vesicle binding response [6]: 1050% (inactive) | inhibition [7]: 12% (inactive) | superoxide response (% of plate) [8]: 111% (inactive) | aptamer binding inhibition [9]: 5% (inactive) | response [10]: -5.46% (inactive) | inhibition [11]: 1.92% (inactive) | response [12]: 2.45% (inactive) | binding (% of control) [13]: 93.8% (inactive) | efflux inhibition (fraction of control) [14]: -0.1 (inactive) | inhibition [15]: -9% (inactive) | differentiation response [16]: 7.09% (inactive)

CC(C)CCC1(CCNC(C)c2cccs2)CCOC(C)(C)C1 (stereo not given)
percent of DMSO control GFP [1]: 102% (inactive) | GFP response vs DMSO [2]: 108% (inactive) | percent response of DMSO control [3]: 97.8% (inactive) | GFP response vs DMSO [4]: 93.3% (inactive) | GFP response, % of DMSO [5]: 101% (inactive) | double positive events [6]: 58.8% | vesicle binding response [6]: 1220% (inactive) | inhibition [7]: -6.68% (inactive) | superoxide response (% of plate) [8]: 96.5% (inactive) | aptamer binding inhibition [9]: 0% (inactive) | response [10]: 8.29% (inactive) | inhibition [11]: 1.09% (inactive) | response [12]: -1.06% (inactive) | binding (% of control) [13]: 98.5% (inactive) | efflux inhibition (fraction of control) [14]: -0.17 (inactive) | inhibition [15]: 2% (inactive) | differentiation response [16]: 1.22% (inactive)

COc1ccc2c(C=O)cn(C)c2c1
percent of DMSO control GFP [1]: 89.8% (inactive) | GFP response vs DMSO [2]: 137% (inactive) | percent response of DMSO control [3]: 103% (inactive) | GFP response vs DMSO [4]: 82% (inactive) | GFP response, % of DMSO [5]: 85% (inactive) | double positive events [6]: 66.8% | vesicle binding response [6]: 151% (inactive) | inhibition [7]: 6.46% (inactive) | superoxide response (% of plate) [8]: 87.5% (inactive) | aptamer binding inhibition [9]: 7% (inactive) | response [10]: -0.49% (inactive) | inhibition [11]: 9.51% (inactive) | response [12]: -4.19% (inactive) | binding (% of control) [13]: 105% (inactive) | efflux inhibition (fraction of control) [14]: 0.27 (inactive) | inhibition [15]: 11% (inactive) | differentiation response [16]: 4.91% (inactive)

CCCCCC(=O)O[C@]1(C(C)=O)CC[C@H]2[C@@H]3CCC4=CC(=O)CC[C@]4(C)[C@H]3CC[C@@]21C
percent of DMSO control GFP [1]: 98.9% (inactive) | GFP response vs DMSO [2]: 95.6% (inactive) | percent response of DMSO control [3]: 94.5% (inactive) | GFP response vs DMSO [4]: 108% (inactive) | GFP response, % of DMSO [5]: 98.1% (inactive) | double positive events [6]: 60% | vesicle binding response [6]: 153% (inactive) | inhibition [7]: -17.2% (inactive) | superoxide response (% of plate) [8]: 105% (inactive) | aptamer binding inhibition [9]: 0% (inactive) | response [10]: 6.12% (inactive) | inhibition [11]: 18.3% (inactive) | response [12]: -0.4% (inactive) | binding (% of control) [13]: 105% (inactive) | efflux inhibition (fraction of control) [14]: -0.155 (inactive) | inhibition [15]: 2% (inactive) | differentiation response [16]: -0.18% (inactive)

COc1cc(-c2cccs2)cc(=O)c2c(C)oc(C)c12
percent of DMSO control GFP [1]: 97.6% (inactive) | GFP response vs DMSO [2]: 105% (inactive) | percent response of DMSO control [3]: 84.4% (inactive) | GFP response vs DMSO [4]: 142% (inactive) | GFP response, % of DMSO [5]: 93.2% (inactive) | double positive events [6]: 62.6% | vesicle binding response [6]: 235% (inactive) | inhibition [7]: -160% (inactive) | superoxide response (% of plate) [8]: 96.1% (inactive) | aptamer binding inhibition [9]: -1% (inactive) | response [10]: 54% (active) | inhibition [11]: 54.7% (active) | response [12]: -7.46% (inactive) | binding (% of control) [13]: 105% (inactive) | efflux inhibition (fraction of control) [14]: 0.26 (inactive) | inhibition [15]: 2% (inactive) | differentiation response [16]: 4% (inactive)

Cn1nnnc1SCC1=C(C(=O)O)N2C(=O)[C@@H](NC(=O)[C@H](O)c3ccccc3)[C@H]2SC1
percent of DMSO control GFP [1]: 97.7% (inactive) | GFP response vs DMSO [2]: 115% (inactive) | percent response of DMSO control [3]: 106% (inactive) | GFP response vs DMSO [4]: 90.2% (inactive) | GFP response, % of DMSO [5]: 103% (inactive) | double positive events [6]: 67.4% | vesicle binding response [6]: 318% (inactive) | inhibition [7]: 0.64% (inactive) | superoxide response (% of plate) [8]: 86.1% (inactive) | aptamer binding inhibition [9]: 13% (inactive) | response [10]: 3.85% (inactive) | inhibition [11]: 3.95% (inactive) | response [12]: 1.15% (inactive) | binding (% of control) [13]: 107% (inactive) | efflux inhibition (fraction of control) [14]: 0.3 (inactive) | inhibition [15]: 16% (inactive) | differentiation response [16]: 15.6% (inactive)
